High-throughput results as filed in PubChem.
Pf growth 48h – Primary qHTS for delayed death inhibitors of the malarial parasite plastid, 48 hour incubation | P. falciparum luciferase growth in erythrocytes, 48 h | Potency, µM (titrated, usually from 28.7 µM), without a hit: at the top dose activity change, negative = inhibition, actives largely listed as inhibitors | 5.9% of 310,000 active; also: potency is read from the fitted curve at half-maximal effect; % is scaled to controls: 0 for no effect and ±100 for the full control effect
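Here the parasites carry a stable luciferase gene and grow inside erythrocytes in Albumax-based RPMI medium with compound for one erythrocytic cycle. Activity is scored as loss of luminescent signal.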
Pf growth 96h – Primary qHTS for delayed death inhibitors of the malarial parasite plastid, 96 hour incubation. 6.9% of 320,000 active. Potency, µM (highest dose often 28.7 µM), for the others: at the top dose activity change, negative = inhibition, actives largely listed as inhibitors. P. falciparum luciferase reporter growth, 96 h; also: potency is read from the fitted curve at half-maximal effect; % is scaled to controls: 0 for no effect and ±100 for the full control effect
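Compounds incubated with erythrocytes infected by luciferase-expressing P. falciparum (2% hematocrit, 0.05% parasitemia final) for 96 hours, 37 C in 5% CO2. Growth inhibition scored as decreased luciferase luminescence.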
Shiga inhibitor – A qHTS for Small Molecule Inhibitors of Shiga Toxin; Vero cells, Shiga toxin protein synthesis inhibition reporter; inhibition, % at 38.7 µM; 9.2% of 290,000 active; AID 2315, 2010; in the data active = inhibition mostly above about 28%, no sharp cut-off; inactive = mostly below about 43%; also: 0% is about no effect
CHX counter – Cycloheximide Counterscreen for Small Molecule Inhibitors of Shiga Toxin | max response, % | 12% of 300,000 active | cell reporter, cycloheximide protein synthesis inhibition counterscreen | AID 2314, 2010; in the data active = max response mostly above about 13%, no sharp cut-off; inactive = mostly below about 14%; also: read at 38.3 µM for the half of the compounds with a filed dose; 0% is about no effect
NS1 function inh – qHTS Assay for Inhibitors of Influenza NS1 Protein Function. Potency, µM (highest dose often 46.1 µM), inactives show at the top dose activity, positive = more growth. 0.4% of 270,000 active. AID 2326, 2010; calls by dose curve; also: potency is read from the fitted curve at half-maximal effect; actives are rising curves; nearly all actives have a fitted effect of over 50% in size
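OD600 was taken as the measure of yeast growth restored by compound in an NS1-expressing S. cerevisiae strain. Cells had been washed out of glucose medium and diluted 1:100 into galactose -URA medium, pH 6.0.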
* = called active by the depositor. In the library only some 21% were active in any assay of this set; here they are far more common. Unless noted, calls follow the shape of the dose curve; as a rule, active = well fitted inhibition curve with a large enough effect; inconclusive = small, poorly fitted or top-dose-only effect, or another doubt; inactive = no such curve, though single readings can be large or run the other way.

What do the screens show for `Fc1ccccc1-c1nc2ccccc2[nH]1`?
Pf growth 48h: 5%; Pf growth 96h: 13µM*; Shiga inhibitor: 111*; CHX counter: 39*; NS1 function inh: -34%

How did CCN(CC(=O)NC1CCCC1)S(=O)(=O)c1ccc(F)cc1 do in these assays?
Pf growth 48h: inconclusive; Pf growth 96h: 3%; Shiga inhibitor: 1; CHX counter: 5; NS1 function inh: 6%

Results for NC(=S)NNC(=O)Nc1ccc(Cl)c(Cl)c1 ?
Pf growth 48h: 34%; Pf growth 96h: 22%; Shiga inhibitor: -9; CHX counter: -1; NS1 function inh: -36%

Results for Cc1cc(NCCCN2CCOCC2)n2nc(C)c(-c3ccc(F)cc3)c2n1 ?
Pf growth 48h: 7.4µM*; Pf growth 96h: -13%; Shiga inhibitor: 10; CHX counter: 8; NS1 function inh: -7%

Results for CN(C)C(CNC(=O)c1ccc2ccccc2c1)c1ccco1 (centres undefined) ?
Pf growth 48h: 27%; Pf growth 96h: 50%; Shiga inhibitor: 77*; CHX counter: 32*

Results for CCC(=O)Nc1nc2ccc3sc(C)nc3c2s1 ?
Pf growth 48h: inconclusive; Pf growth 96h: -6%; Shiga inhibitor: 96*; CHX counter: 50*; NS1 function inh: -7%

How did Cc1cc(C)n2c(SCc3ccc(Br)cc3)nnc2n1 do in these assays?
Pf growth 48h: -4%; Pf growth 96h: -21%; Shiga inhibitor: 35; CHX counter: 11*; NS1 function inh: -39%

How did CC1(C)CC(=O)c2c(Cc3ccccc3)noc2C1 do in these assays?
Pf growth 48h: 5%; Pf growth 96h: 21%; Shiga inhibitor: 32; CHX counter: 13

Results for Cc1nnc(Oc2ccccc2)c2ccccc12 ?
Pf growth 48h: -3%; Pf growth 96h: -27%; Shiga inhibitor: 47*; CHX counter: 24*; NS1 function inh: -18%

How did O=C(O)C1C2CCC(C2)C1C(=O)Nc1cc(F)ccc1F (centres undefined) do in these assays?
Pf growth 48h: 2%; Shiga inhibitor: 9; CHX counter: -5; NS1 function inh: -1%

How did Cc1cc(NC(=O)c2ccccc2Cl)no1 do in these assays?
Pf growth 48h: 172%; Shiga inhibitor: active; CHX counter: 54*; NS1 function inh: 16%

Results for Cc1cc(Cl)c2oc(C(=O)NCCC3CCCCO3)c(C)c2c1 (centres undefined) ?
Pf growth 48h: 59%; Pf growth 96h: -20%; Shiga inhibitor: 87*; CHX counter: 22; NS1 function inh: -46%

Results for COc1ccc(OC)c(NC(=O)CSc2nc(=O)n(CCN3CCOCC3)c3c2CCCC3)c1 ?
Pf growth 48h: -9%; Pf growth 96h: inconclusive

How did COc1cc(CC(=O)Nc2ccccc2N2CCCCC2)cc(OC)c1OC do in these assays?
Pf growth 48h: inconclusive; Pf growth 96h: inconclusive; Shiga inhibitor: -22; CHX counter: -1

What do the screens show for `Cc1cc(C)n(CCNC(=O)CCc2nnc(CCc3ccccc3)o2)n1`?
Pf growth 48h: 3%; Pf growth 96h: -27%; Shiga inhibitor: -1; CHX counter: -3; NS1 function inh: 1%

How did COc1ccc2c(c1)C(=NO)c1cc(OC)ccc1-2 do in these assays?
Pf growth 48h: 15%; Shiga inhibitor: 22*; CHX counter: 18*; NS1 function inh: -56%

What do the screens show for `CCOC(=O)C(=CNc1cc(Cl)c(-c2ccco2)c(Cl)c1)C(=O)OCC`?
Pf growth 48h: 12µM*; Pf growth 96h: -110%; Shiga inhibitor: -6; CHX counter: -2; NS1 function inh: 5%

How did CCOc1ccc2nc(N3CCC(C(=O)NC4CCCCC4)CC3)sc2c1 do in these assays?
Pf growth 48h: 17%; Pf growth 96h: -11%; Shiga inhibitor: 16; CHX counter: 14; NS1 function inh: 3%

What do the screens show for `[O-][n+]1ccccc1SCc1ccccc1`?
Pf growth 48h: inconclusive; Pf growth 96h: 58%

What do the screens show for `COc1ccc(C2CC(c3cccs3)=NN2C(=O)CSc2nc3ccccc3s2)cc1` (centres undefined)?
Pf growth 48h: inconclusive; Pf growth 96h: inconclusive; Shiga inhibitor: -18; CHX counter: -8; NS1 function inh: inconclusive

How did Cc1ccsc1/C=N/NC(=O)CN1CCN(Cc2ccccc2)CC1 do in these assays?
Pf growth 48h: 9%; Pf growth 96h: 33%; Shiga inhibitor: -3; CHX counter: 8; NS1 function inh: -1%

How did CCN1CCN(c2ccc(S(=O)(=O)N3CCCCC3)cc2NC(=O)COc2ccc(Cl)c(C)c2)CC1 do in these assays?
Pf growth 48h: 4.7µM*; Pf growth 96h: inconclusive; Shiga inhibitor: -4; CHX counter: 1; NS1 function inh: 23%

Results for COc1ccc(NS(=O)(=O)c2ccc(N/N=C(\C)c3ccncc3)c([N+](=O)[O-])c2)cc1 ?
Pf growth 48h: inconclusive; Pf growth 96h: -14%; Shiga inhibitor: -10; CHX counter: -5; NS1 function inh: inconclusive

How did Cc1cc2sc(NC(=O)c3ccco3)nc2cc1Cl do in these assays?
Pf growth 48h: 322%; Pf growth 96h: -28%; Shiga inhibitor: 79*; CHX counter: 71*; NS1 function inh: 0%

What do the screens show for `Cc1ccc2nc3ccc(N4CCCCCCC4)nn3c(=O)c2c1`?
Pf growth 48h: 40%; Shiga inhibitor: 56*; CHX counter: 28*; NS1 function inh: -6%

How did Cc1cccc(-n2ccnc2SCC(=O)Nc2cc(C)on2)c1 do in these assays?
Pf growth 48h: -22%; Pf growth 96h: 10µM*; Shiga inhibitor: 4; CHX counter: 5; NS1 function inh: 4%

How did Cc1ccccc1CS(=O)(=O)c1cnc2ccccc2n1 do in these assays?
Pf growth 48h: 15µM*; Shiga inhibitor: -3; CHX counter: 10; NS1 function inh: -7%

What do the screens show for `CCOC(=O)CCC(=O)NCc1ccc2[nH]c(C)cc2c1`?
Pf growth 48h: inconclusive; Pf growth 96h: inconclusive; Shiga inhibitor: 16; CHX counter: -2; NS1 function inh: 10%

What do the screens show for `O=c1c(C(c2nnnn2C2CCCCC2)N2CCCCC2)coc2ccc(Cl)cc12` (centres undefined)?
Pf growth 48h: 19%; Pf growth 96h: inconclusive; Shiga inhibitor: 10; CHX counter: -1; NS1 function inh: -32%

What do the screens show for `Cc1cccc(Nc2nnc(SCC(=O)c3c(N)n(C4CC4)c(=O)[nH]c3=O)s2)c1`?
Pf growth 48h: -18%; Pf growth 96h: 6.6µM*

What do the screens show for `O=c1c2oc3ccccc3c2[nH]c(=S)n1-c1ccccc1`?
Pf growth 48h: 30%; Pf growth 96h: 49%; Shiga inhibitor: 14; CHX counter: 1; NS1 function inh: 8%

What do the screens show for `Cc1cccc(OCC(=O)N/N=C/c2ccc3c(c2)OCO3)c1`?
Pf growth 48h: 20%; Pf growth 96h: 15%; Shiga inhibitor: 1; CHX counter: 2; NS1 function inh: -8%
